{"source": "PubChem BioAssay (NCI)", "note": "About 79,000 compounds went through this panel and 15% of them were active in at least one assay; those are over-represented in the sample as a whole. Values without a mark were called inactive. Activity calls are given as the source filed them. No stated cut-off is given here; in the data, active means growth inhibition above about 70%; inactive means the rest. Where a SMILES comes first, the peptide text is derived from it. The star is where a group is joined. Trt = c1ccc(C(c2ccccc2)(c2ccccc2)*)cc1; Cbz = O=C(OCc1ccccc1)*", "data": [{"test": "NCI Yeast Anticancer Drug Screen. Data for the mlh1 rad18 strain (AID 175)", "conditions": "S. cerevisiae mlh1 rad18 strain growth inhibition; at 5.0 µM (retest, dose inferred, filed as 0.5); hits give high values", "method_in_brief": "(§1)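 Compound-treated yeast growth, normalised to vehicle controls. Strain bears defined DNA repair mutations.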", "values": [{"smiles": "CC(=O)O[C@H]1CC[C@]2(C)C3=CC[C@]4(C)[C@@H](C(C)=O)CC[C@H]4[C@@]34C=C[C@]2(C1)C1C(=O)OC(=O)C14", "note": "(stereo not given in full)", "growth inhibition": "-20%"}, {"smiles": "Cc1cc(O)c2c(c1)C(=O)c1c(c(O)cc(O)c1-c1c(O)cc(O)c3c1C(=O)c1cc(C)cc(O)c1C3=O)C2=O", "growth inhibition": "-8%"}, {"smiles": "NC(=O)/C(=N\\NC(=O)c1cc2ccccc2cc1O)C1C(=O)N(c2ccccc2)N=C1N", "note": "(stereo not given)", "growth inhibition": "25%"}, {"smiles": "CCNC(=S)NNC(=S)NNc1ccccc1", "growth inhibition": "47%"}, {"smiles": "OCC(O)C(O)C(O)C(O)C(O)C(/C=N/Nc1ccccc1)=N/Nc1ccccc1", "note": "(stereo not given)", "growth inhibition": "8%"}, {"smiles": "O=C(CN(Cc1ccccc1)Cc1ccccc1)c1ccccc1", "growth inhibition": "-1%"}, {"smiles": "COC(=O)C1CCC(c2ccccc2)CC1C(=O)OC", "note": "(stereo not given)", "growth inhibition": "-3%"}, {"smiles": "COc1ccc2c(c1)C(=O)C(Br)CC2", "note": "(stereo not given)", "growth inhibition": "13%"}, {"smiles": "O=C1c2ccccc2C(=O)c2sc(Nc3ccc(Cl)cc3)nc21", "growth inhibition": "85% (active)"}, {"smiles": "O=Nc1c(-c2cccc([N+](=O)[O-])c2)nc2cnccn12", "growth inhibition": "58%"}, {"smiles": "CC/C(=N\\NS(=O)(=O)c1ccc(C)cc1)c1cccc(OC)c1", "growth inhibition": "36%"}, {"smiles": "NNC(=S)NN/C=C(\\C=Nc1ccccc1)[N+](=O)[O-]", "growth inhibition": "-20%"}, {"smiles": "CC(C)(C)c1ccc(CN2CCN(C(c3ccccc3)c3ccc(Cl)cc3)CC2)cc1", "note": "(stereo not given)", "growth inhibition": "35%"}, {"smiles": "O=C1OCc2cccc3cccc1c23", "growth inhibition": "5%"}, {"smiles": "CC(C)CC(NC(=O)COc1c(Cl)cc(Cl)c(Cl)c1Cl)C(=O)O", "note": "(stereo not given)", "growth inhibition": "-2%"}, {"smiles": "CC1CCN(CCC(=O)c2cccc(O)c2)CC1", "growth inhibition": "10%"}, {"smiles": "CCC(c1ccc(O)c(C2CCCCC2)c1)C(CC)c1ccc(OC(=O)c2ccccc2)c(C2CCCCC2)c1", "note": "(stereo not given)", "growth inhibition": "-14%"}, {"smiles": "CC(=O)c1csc2c1C(=O)c1scc(C(C)=O)c1C2=O", "growth inhibition": "32%"}, {"smiles": "O=C1C2=Cc3ccccc3CCN2c2ccccc21", "growth inhibition": "2%"}, {"smiles": "Cc1cc(I)cc(I)c1O", "growth inhibition": "10%"}, {"smiles": "NCCCSc1ccc(Br)cc1", "growth inhibition": "-4%"}, {"smiles": "O=C1OC2(Cc3ccccc31)c1ccccc1-c1ccccc12", "growth inhibition": "-19%"}, {"smiles": "Cc1occc1C(=S)Nc1ccc(Cl)c(C(=O)OCC2CC2)c1", "growth inhibition": "-2%"}, {"smiles": "c1cc(C2=NCCN2)ccc1Nc1ccc(-c2cc3ccc(C4=NCCN4)cc3[nH]2)cc1", "growth inhibition": "99% (active)"}, {"smiles": "Cc1ccc(C)c(NC(=O)CC2SC(=Nc3ccccc3Cl)NC2=O)c1", "note": "(stereo not given)", "growth inhibition": "31%"}, {"smiles": "Cc1ccccc1[P+](C)(c1ccccc1C)c1ccccc1C", "growth inhibition": "34%"}, {"smiles": "Oc1ccc(CNCc2ccccc2)c2cccnc12", "growth inhibition": "4%"}, {"smiles": "COC(=O)c1ccc(OC)cc1", "growth inhibition": "3%"}, {"smiles": "OCC(CO)C1c2cccc3ccc4cccc1c4c23", "growth inhibition": "-4%"}, {"smiles": "CCC(CCCN(CC)CCc1ccccc1)OC(=O)c1cc(OC)c(OC)c(OC)c1", "note": "(stereo not given)", "growth inhibition": "5%"}, {"smiles": "O=[N+]([O-])c1ccc(-[n+]2ccc3ccccc3c2)c([N+](=O)[O-])c1", "growth inhibition": "40%"}, {"smiles": "CN(C)CCC1(C2=CCCC2)CC/C(=C\\c2ccccc2Cl)C1=O", "note": "(stereo not given)", "growth inhibition": "4%"}, {"smiles": "CCOC(=O)CCC(NC(=O)c1ccc(NC(OC)c2nc3cc(C(F)(F)F)ccc3nc2-c2ccccc2)cc1)C(=O)OCC", "note": "(stereo not given)", "growth inhibition": "92% (active)"}, {"smiles": "CCCCCCN(CCCCCC)CC(O)c1cc(-c2ccccc2)nc2c(O)cccc12", "note": "(stereo not given)", "growth inhibition": "30%"}, {"smiles": "O=C1C=CC(=O)N1C1c2ccccc2-c2ccccc21", "growth inhibition": "99% (active)"}, {"smiles": "CC(=O)c1ccc(OCc2ccccc2)cc1", "growth inhibition": "-3%"}, {"smiles": "O=C(Oc1cccc2cccnc12)c1ccccc1", "growth inhibition": "7%"}, {"smiles": "C=C(Cl)C(=NC(C)(C)C)Nc1ccccc1C", "growth inhibition": "30%"}, {"smiles": "COC(=O)C(CSC(c1ccccc1)(c1ccccc1)c1ccccc1)NC(=O)C(CC(N)=O)NC(=O)OCc1ccccc1", "note": "(stereo not drawn) (Cbz-Asn-Cys(Trt)-OMe; configuration not given here)", "growth inhibition": "27%"}, {"smiles": "ClCc1nnc2n1-c1ccc(Cl)cc1SC2", "growth inhibition": "-20%"}]}, {"test": "NCI Yeast Anticancer Drug Screen. Data for the mlh1 rad18 strain (AID 175)", "conditions": "S. cerevisiae mlh1 rad18 strain growth inhibition; at 50.0 µM (retest, dose inferred, filed as 5.0); hits give high values", "method_in_brief": "as §1", "values": [{"smiles": "CC(=O)O[C@H]1CC[C@]2(C)C3=CC[C@]4(C)[C@@H](C(C)=O)CC[C@H]4[C@@]34C=C[C@]2(C1)C1C(=O)OC(=O)C14", "note": "(stereo not given in full)", "growth inhibition": "-26%"}, {"smiles": "Cc1cc(O)c2c(c1)C(=O)c1c(c(O)cc(O)c1-c1c(O)cc(O)c3c1C(=O)c1cc(C)cc(O)c1C3=O)C2=O", "growth inhibition": "80% (active)"}, {"smiles": "NC(=O)/C(=N\\NC(=O)c1cc2ccccc2cc1O)C1C(=O)N(c2ccccc2)N=C1N", "note": "(stereo not given)", "growth inhibition": "25%"}, {"smiles": "CCNC(=S)NNC(=S)NNc1ccccc1", "growth inhibition": "100% (active)"}, {"smiles": "OCC(O)C(O)C(O)C(O)C(O)C(/C=N/Nc1ccccc1)=N/Nc1ccccc1", "note": "(stereo not given)", "growth inhibition": "92% (active)"}, {"smiles": "O=C(CN(Cc1ccccc1)Cc1ccccc1)c1ccccc1", "growth inhibition": "57%"}, {"smiles": "COC(=O)C1CCC(c2ccccc2)CC1C(=O)OC", "note": "(stereo not given)", "growth inhibition": "9%"}, {"smiles": "COc1ccc2c(c1)C(=O)C(Br)CC2", "note": "(stereo not given)", "growth inhibition": "99% (active)"}, {"smiles": "O=C1c2ccccc2C(=O)c2sc(Nc3ccc(Cl)cc3)nc21", "growth inhibition": "98% (active)"}, {"smiles": "O=Nc1c(-c2cccc([N+](=O)[O-])c2)nc2cnccn12", "growth inhibition": "99% (active)"}, {"smiles": "CC/C(=N\\NS(=O)(=O)c1ccc(C)cc1)c1cccc(OC)c1", "growth inhibition": "87% (active)"}, {"smiles": "NNC(=S)NN/C=C(\\C=Nc1ccccc1)[N+](=O)[O-]", "growth inhibition": "86% (active)"}, {"smiles": "CC(C)(C)c1ccc(CN2CCN(C(c3ccccc3)c3ccc(Cl)cc3)CC2)cc1", "note": "(stereo not given)", "growth inhibition": "61%"}, {"smiles": "O=C1OCc2cccc3cccc1c23", "growth inhibition": "36%"}, {"smiles": "CC(C)CC(NC(=O)COc1c(Cl)cc(Cl)c(Cl)c1Cl)C(=O)O", "note": "(stereo not given)", "growth inhibition": "12%"}, {"smiles": "CC1CCN(CCC(=O)c2cccc(O)c2)CC1", "growth inhibition": "77% (active)"}, {"smiles": "CCC(c1ccc(O)c(C2CCCCC2)c1)C(CC)c1ccc(OC(=O)c2ccccc2)c(C2CCCCC2)c1", "note": "(stereo not given)", "growth inhibition": "-9%"}, {"smiles": "CC(=O)c1csc2c1C(=O)c1scc(C(C)=O)c1C2=O", "growth inhibition": "49%"}, {"smiles": "O=C1C2=Cc3ccccc3CCN2c2ccccc21", "growth inhibition": "2%"}, {"smiles": "Cc1cc(I)cc(I)c1O", "growth inhibition": "62%"}, {"smiles": "NCCCSc1ccc(Br)cc1", "growth inhibition": "13%"}, {"smiles": "O=C1OC2(Cc3ccccc31)c1ccccc1-c1ccccc12", "growth inhibition": "-9%"}, {"smiles": "Cc1occc1C(=S)Nc1ccc(Cl)c(C(=O)OCC2CC2)c1", "growth inhibition": "8%"}, {"smiles": "c1cc(C2=NCCN2)ccc1Nc1ccc(-c2cc3ccc(C4=NCCN4)cc3[nH]2)cc1", "growth inhibition": "99% (active)"}, {"smiles": "Cc1ccc(C)c(NC(=O)CC2SC(=Nc3ccccc3Cl)NC2=O)c1", "note": "(stereo not given)", "growth inhibition": "82% (active)"}, {"smiles": "Cc1ccccc1[P+](C)(c1ccccc1C)c1ccccc1C", "growth inhibition": "84% (active)"}, {"smiles": "Oc1ccc(CNCc2ccccc2)c2cccnc12", "growth inhibition": "99% (active)"}, {"smiles": "COC(=O)c1ccc(OC)cc1", "growth inhibition": "-3%"}, {"smiles": "OCC(CO)C1c2cccc3ccc4cccc1c4c23", "growth inhibition": "49%"}, {"smiles": "CCC(CCCN(CC)CCc1ccccc1)OC(=O)c1cc(OC)c(OC)c(OC)c1", "note": "(stereo not given)", "growth inhibition": "10%"}, {"smiles": "O=[N+]([O-])c1ccc(-[n+]2ccc3ccccc3c2)c([N+](=O)[O-])c1", "growth inhibition": "90% (active)"}, {"smiles": "CN(C)CCC1(C2=CCCC2)CC/C(=C\\c2ccccc2Cl)C1=O", "note": "(stereo not given)", "growth inhibition": "92% (active)"}, {"smiles": "CCOC(=O)CCC(NC(=O)c1ccc(NC(OC)c2nc3cc(C(F)(F)F)ccc3nc2-c2ccccc2)cc1)C(=O)OCC", "note": "(stereo not given)", "growth inhibition": "92% (active)"}, {"smiles": "CCCCCCN(CCCCCC)CC(O)c1cc(-c2ccccc2)nc2c(O)cccc12", "note": "(stereo not given)", "growth inhibition": "87% (active)"}, {"smiles": "O=C1C=CC(=O)N1C1c2ccccc2-c2ccccc21", "growth inhibition": "99% (active)"}, {"smiles": "CC(=O)c1ccc(OCc2ccccc2)cc1", "growth inhibition": "-9%"}, {"smiles": "O=C(Oc1cccc2cccnc12)c1ccccc1", "growth inhibition": "98% (active)"}, {"smiles": "C=C(Cl)C(=NC(C)(C)C)Nc1ccccc1C", "growth inhibition": "80% (active)"}, {"smiles": "COC(=O)C(CSC(c1ccccc1)(c1ccccc1)c1ccccc1)NC(=O)C(CC(N)=O)NC(=O)OCc1ccccc1", "note": "(stereo not drawn) (Cbz-Asn-Cys(Trt)-OMe; configuration not given here)", "growth inhibition": "88% (active)"}, {"smiles": "ClCc1nnc2n1-c1ccc(Cl)cc1SC2", "growth inhibition": "87% (active)"}]}]}
